The text below walks through data of PubChem BioAssay.

The test system of this assay is wheat germ agglutinin (Triticum aestivum), Alexa647-labelled. As to the kind of experiment: wheat germ agglutinin binders on compound microarrays, profiling panel, artefact control for SMM control-protein annotation, biochemical, small-molecule microarray, 635/667 nm fluorescence (AID 1140).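 Also: score merges 667 nm feature emission with signal to noise over triplicate slides.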 Particulars: WGA-A647 binding, 635 nm fluorescence, higher = more signal.
Regarding `C=CC[C@]1(C(=O)O)N=C(c2ccc(OCCCO)cc2)O[C@H]1c1ccccc1CN=[N+]=[N-]`, the composite z-score worked out at 0.184.
`C[N+](C)(C)CCCCNC(=O)[C@H]1C[C@H]2C(=O)N3CCC[C@H]3C(=O)N2[C@H]1c1ccc(O)cc1`: the composite z-score came to 0.282.
For the molecule `[N-]=[N+]=NCc1ccccc1[C@@H]1OC(c2ccc(OCCCO)cc2)=N[C@]1(Cc1ccccc1)C(=O)O`, the composite z-score is 0.536.
Molecule `CN(C)CCCN1C(=O)[C@@]2(c3ccc([N+](=O)[O-])cc3)CC(=O)N(C3CCCCC3)[C@@H]2c2ccc(CO)cc21` registered a composite z-score of 0.12.
The figure for `CCOC1=C2C(c3ccc(C)cc3)N(S(=O)(=O)c3ccc(C)cc3)CC2n2c(=O)n(-c3ccccc3)c(=O)n2C1` (stereo unspecified) is 0.755; for `O=C1c2ccccc2[C@](Cc2ccccc2I)(C(=O)O)[C@H](c2ccc(CO)cc2)N1Cc1ccccc1C(F)(F)F` it is 1.12; for `CCCCCCCCCCC(O)C1C=CC2C(=O)N(c3ccccc3)C(=O)C2N1Nc1ccc([N+](=O)[O-])cc1` (stereo unspecified) it is 0.56.
Take `CCOC(=O)C1=CC[C@@H](c2cccc(Cl)c2)N(S(=O)(=O)c2ccc(C)cc2)[C@H]1c1ccc(C#N)cc1`: the composite z-score turned out to be 0.985.
The figure for `CCCCCCC#C[Si](O[C@H](c1ccccc1)c1cn([C@H](C)c2ccccc2)nn1)(C(C)C)C(C)C` is 0.144; for `O=C(NCC(F)(F)F)[C@@H]1c2ccccc2C(=O)N(Cc2ccccc2)[C@H]1c1ccc(CO)cc1` it is -0.595.
In the case of `O=C1OCC=C[C@H]2OC34C=CCN(c5ccc(Cl)cc5)C(=O)[C@H]3N(CCCO)C(=O)[C@@H]4[C@@H]12` (stereo partly specified), the composite z-score was -0.748.
Regarding `CCOC(=O)N1C(c2ccc(OCCCO)cc2)=NC(C(=O)OC)N1C(=O)OCC` (stereo unspecified), the composite z-score came to 0.669.
`Cc1ccc(S[C@]2(C(=O)NCC(F)(F)F)CC(=O)N(C3Cc4ccccc4C3)[C@@H]2c2ccc(CO)cc2I)cc1` showed a composite z-score of 0.0728.
`[N-]=[N+]=Nc1ccccc1C[C@]1(C(=O)N2CCCCC2)N=C(c2ccc(OCCCO)cc2)O[C@H]1c1ccccc1N=[N+]=[N-]` showed a composite z-score of 0.811.
As for `C=CCNC(=O)[C@H]1[C@@H]2C(=O)O[C@@H](c3ccccc3)[C@@H](c3ccccc3)N2[C@@H](c2ccc(O)cc2)[C@]12C(=O)Nc1ccc(C#Cc3ccc(OC)cc3)cc12`, the figure is 0.278; as for `[N-]=[N+]=NCc1ccccc1C[C@]1(C(=O)NCc2ccccc2)COC(c2ccc(OCCCO)cc2)=N1`, 0.762; as for `O=C1OCC=C[C@H]2OC34C=CCN(CCN5CCOCC5)C(=O)[C@H]3N(CCCCCCO)C(=O)[C@@H]4[C@@H]12` (stereo partly specified), -0.0261.
In turn, `[N-]=[N+]=Nc1ccccc1[C@H]1OC(c2ccc(OCCCO)cc2)=N[C@@]1(CCS(=O)(=O)c1ccccc1)C(=O)N1CCOCC1` showed a composite z-score of 1.47.
`COC(=O)[C@@]1(Cc2ccccc2)[C@H]2c3cc(C(=O)N(C)C)n(Cc4cc(F)c(F)c(F)c4)c3C[C@H]2CN1C(=O)c1ccccc1` yielded a composite z-score of 0.418.
With `O=C1O[C@H](c2ccccc2)[C@H](c2ccccc2)N2[C@H]1[C@@H](C(=O)N1CCCCCCC1)[C@]1(C(=O)Nc3ccc(C#CC4=CCCCC4)cc31)[C@H]2c1ccc(O)cc1`, the composite z-score amounted to 1.81.
The figure for `[N-]=[N+]=NCc1ccccc1C[C@]1(C(N)=O)N=C(c2ccc(OCCCO)cc2)O[C@H]1c1ccccc1N=[N+]=[N-]` is 1.03; for `C=CCOC(=O)[C@H]1[C@@H]2C(=O)O[C@@H](c3ccccc3)[C@@H](c3ccccc3)N2[C@@H](c2ccc(OCCOC(=O)[C@H]3C[C@H]4C(=O)N[C@@H](CCCC[N+](C)(C)C)C(=O)N4[C@H]3c3ccc(O)cc3)cc2)[C@]12C(=O)Nc1ccccc12` it is 0.22.
The molecule `CC(C)NC(=O)[C@@]1(c2ccc([N+](=O)[O-])cc2)CC(=O)N(C(C)C)[C@@H]1c1ccc(CO)cc1` had a composite z-score of 0.516.
Consider `COc1ccc([Si](C)(C)[C@@H]2[C@@H](CCn3cc([C@H](O)c4ccccc4)nn3)O[C@]3(C(=O)N(C)c4ccccc43)[C@H]2C)cc1`, for which the composite z-score was determined as 0.0783.
Turning to `COCCOC(=O)N1C(=O)[C@@]2(c3cc(C#CC4=CCCCC4)ccc31)[C@H](C(=O)N1CCN(c3ncccn3)CC1)[C@H]1C(=O)O[C@H](c3ccccc3)[C@H](c3ccccc3)N1[C@@H]2c1ccc(OCCO)cc1`, the composite z-score stood at 0.232.
Turning to `C=CCOC(=O)[C@@H]1[C@H]2C(=O)O[C@H](c3ccccc3)[C@H](c3ccccc3)N2[C@H](c2ccc(OCCOC(=O)[C@H]3C[C@H]4C(=O)N[C@@H](CC(C)C)C(=O)N4[C@H]3c3cccc(OCCO)c3)cc2)[C@@]12C(=O)Nc1ccc(I)cc12`, the composite z-score is 0.34.
The figure for `CC(C)N1C(=O)c2ccccc2[C@](C)(C(=O)NCCCN(C)C)[C@@H]1c1ccc(CO)cc1` is 0.231; for `CC(=O)NCCCC[C@@H]1NC(=O)[C@@H]2C[C@H](C(=O)NCCCCCC[N+](C)(C)C)[C@H](c3cccc(OCCO)c3)N2C1=O` it is 0.548.
As for `CCCCN1CC=CC23O[C@@H]4C=CCCOC(=O)C4[C@H]2C(=O)N(CCCO)[C@@H]3C1=O` (stereo partly specified), the composite z-score was -1.45.
`C=CCC(OC(C)=O)[C@@H]1[C@@H](N(Cc2cc3ccccc3o2)C(=O)c2cccc3ccccc23)c2cc(OCCCO)ccc2N1C(=O)Cc1ccc(OC)cc1` (stereo partly specified) yielded a composite z-score of 0.637.
Consider `C=CCN1C(=O)[C@]2(COC(c3ccc(OCCCO)cc3)=N2)Cc2ccccc21`, for which the composite z-score is -0.0492.
In the case of `C=C[C@H](C)[C@H](OC(=O)Nc1ccc(OC)cc1)c1ccc(O)c2ccccc12`, the composite z-score stood at 0.0411.
`COc1ccccc1CN1C(=O)c2ccccc2[C@](Cc2ccccc2I)(C(=O)NC2CC2)[C@@H]1c1ccc(CO)cc1` had a composite z-score of 0.52.
In turn, `C=CC[C@@]1(C(N)=O)N=C(c2ccc(OCCCO)cc2)O[C@@H]1c1ccccc1N=[N+]=[N-]` gave a composite z-score of 1.13.
The figure for `CCN(CC)c1ccc(N2CC=CC34O[C@@H]5C=CCOC(=O)[C@@H]5[C@H]3C(=O)N(CCCCCO)[C@@H]4C2=O)cc1` (stereo partly specified) is -0.559; for `COCCOC(=O)N1C(=O)[C@@]2(c3cc(C#CCC(C(=O)OC)C(=O)OC)ccc31)[C@H](c1ccc(OCCO)cc1)N1[C@H](c3ccccc3)[C@H](c3ccccc3)OC(=O)[C@H]1[C@@H]2C(=O)NC[C@H](O)c1ccccc1` it is 0.422.
